# Tested on: FXR:RXRa (NR concentration 270 nM, RXRa partner concentration 90 nM)
# Experiment: PBM binding z-score (relative to random genomic background probes); higher = stronger binding; sequences stand for … in GC…GCGATTGACAGCGTAGAATGAAGG
# In short: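 On custom Agilent 4×180K arrays, double-stranded probes with 34-nt variable regions carried direct-repeat seeds, single-nucleotide variants, half-site ablations or random human genomic background. Ligand-free nuclear receptor dimers were applied for 1 h, and binding was read with antibodies against each partner (one per run). Binding z-scores come from regression-normalized fluorescence, with the random background probes as reference.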
row,Sequence,PBM binding z-score
1,CGAACTAGGTCAGCCAGGACAGTGAATACATTGA,1.87
2,GGTGCTAGGTCAGGTTGGTCAGCTAACGGGTACG,1.56
3,CCTCGGAGGACAGAAGGTAAGAGCTGTCCGCTTT,-0.304
4,TCTTGTAGAGCAACAGGAGGTTAAGAAAGATCGA,0.207
5,TGATATAGGTAATACAGGTGAAAGTCGGCATCTA,0.306
6,GCTGCTAGGTCAGGTTGGTCAGCTGACGGGTACG,1.19
7,GATACAGGGTCATGGCCAGAGTACGCGTATTGAT,6.5
8,CCTACTGGGCCAAAGGTCACTGATTCCAATGCTC,4.23
9,GCGATTGGGGCATCAGCAGGTTACCATAACTTAA,0.0293
10,GCTTACGCGTCAAAGGTTATAGCATGAATAGAAT,1.21
11,TCGAGCAGGCCAGAGGGTCACTCAAGAGGTACGG,0.628
12,CCTGCTAGGTCAATGGTCAGATAAAGCAGCTCGC,2.9
13,AGAACGAGGGCACGCTTAGTTGATAGCAGAGTAG,0.731
14,TCTGCTAGGTCAAGGATGGTCAGCTAATCTGCTA,2.86
15,TCGAGTAGGTTAATCGGGGCATTCAGCCAACATA,0.0036
16,CGTCCAAGGTCAAGGTCATTGAAAGAGACTCGAA,7.9
17,TTACCAAGGTGAGAGGTCGTTGATGCACGCCTTG,1.86
18,CCTAGCAGGCCAATCTGGGTCACTAAAGGCTTGA,0.156
19,CGTCCAAGGTTAGCAGGTCAGTGAAAGCGACGTG,1.34
20,CGTCCAAGGTCAATGCTCGGTCAGTGAAAGCATT,5.98

row,Sequence,PBM binding z-score
1,CCTAGCAAGCCAATCTGGGTCACTCAAGGCTTGA,0.309
2,AGTCTAAGTTCACTAGGTAACGTAAGATTCAGCT,2.84
3,GGAACGAGGGCATTCGAGTTGATGGCATGGCGAT,1.48
4,GCGACTGGGGCAAAGCTGGTTACCATAAGGTTGG,-0.489
5,ATCGCAAGGTCGAAGGTGAGTATACCCACCCGAA,1.5
6,CGTCCCAGGTCAATGCTAGGTCAGTGAAAGCATT,4.29
7,GCATATAGGTAATACAAGGTGAAAGGCCGATTGT,0.496
8,ACAACGAGGGCACGCTGAGTTGATAGCAGAGTAG,0.762
9,CAAACTAGGTCATGGTCAAAGTCGGTTTGTGCCA,3.73
10,CGTCCAAGGTGAGCAGGTCAGTGAAAGCGACGTG,0.495
11,TTACCAAGGTGAGCTGAGGTTGTTGATCCAACTC,0.871
12,GCTAGTTGGTCAGTAAGAGGTCACACACCGGTCG,2.76
13,CGTCCAAGGTCAATGCTAGGTCAATGAAAGCATT,6.8
14,GCTAGTTGGTCAGCAAAAGGTCACACACCGGTCG,3.17
15,CCTAGTTGGTCATGAGGTCACACACCGGATATGA,4.57
16,CCAGACAGGTGTAAGGTAACTCAGTCTGGTACGC,-0.0338
17,TCGAGGAGGTTAGTCGGGGCATTCAGCCAACATA,0.421
18,ATCGAAAGGTCGAGGTGAGTAGAGAGAAAGGGAA,4.27
19,CCGACTGGGACAAAGGTTACCATACTCAGTACGA,0.993
20,CCGACTGGGGCATAAAGGTTACCATACCATCCGG,0.385
